The list is not random: actives were taken first. Their share in the collection is about 12%.
HP1b binding inh = inhibitors of HP1-beta chromodomain binding to methylated histone tails. AlphaScreen HP1-beta / biotin-H3K9me3 peptide binding. Potency, µM (titrated, usually from 114 µM), usual class: inhibitors. actives 0.56% (n = 390,000). AID 540317; note: nearly all actives have a fitted effect of over 70% in size
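Compound inhibition of the preformed complex between 50 nM HP1-beta and 50 nM biotinylated H3K9me3 peptide was read by AlphaScreen. Buffer was PBS pH 7.4 with 0.01% Tween-20. Incubations ran 30 min at room temperature, with 10 ug/mL donor/acceptor beads.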
G9a inh = blocks human histone lysine methyltransferase G9a | Q96KQ7 | G9a H3K9 monomethylation, AlphaScreen, 2 h | Potency, µM (titrated, usually from 102 µM), actives largely listed as inhibitors | actives 8.8% (n = 350,000); note: nearly all actives have a fitted effect of over 75% in size
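AlphaScreen detection with an anti-monomethyl H3K9 antibody quantified product after a 2 h room-temperature reaction containing 500 nM biotinylated H3K9 peptide, 20 µM SAM and 20 nM enzyme, which had been preincubated 15 min with compound.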
BAZ2B inh = blocks human BAZ2B; Q9UIF8; AlphaScreen BAZ2B-H3K14Ac peptide displacement; Potency, µM (top dose mostly 114 µM), usual class: inhibitors; actives 4.4% (n = 360,000); AID 504333; note: nearly all actives have a fitted effect of over 60% in size
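BAZ2B (50 nM) with biotin-H3(5-23)K14Ac peptide (50 nM) in PBS pH 7.4, 0.01% Tween-20, preformed 30 min, then compound 30 min at room temperature; top concentration 110uM. AlphaScreen streptavidin donor/nickel chelate acceptor beads (10 ug/mL final), 20 min dark, signal read.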
Sfp inh = Sfp phosphopantetheinyl transferase inhibition; Q9F4F7; Biochemical Sfp PPTase activity, qHTS; Potency, µM, actives largely listed as inhibitors; actives 3.5% (n = 310,000); AID 1490;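 note: the enzyme is Sfp with the accession as filed and its product quenches rhodamine fluorescence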
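With Hepes-Na pH 7.6 buffer containing 10 mM MgCl2, Sfp (15 nM) modified BHQ-2-YbbR (12.5 uM) using rhodamine-CoA (5 uM). Two reads 30 minutes apart at 525/598 nm yielded each well's rate.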
JMJD2A Tudor inh = blocks the human JMJD2A Tudor domain; O75164; AlphaScreen JMJD2A-Tudor / H3K4me3 peptide binding; Potency, µM (highest dose often 114 µM), hits mostly inhibitors; actives 4.4% (n = 390,000); note: nearly all actives have a fitted effect of over 50% in size
Target sequence (O75164 whole entry, looked up, the tested form may be a part): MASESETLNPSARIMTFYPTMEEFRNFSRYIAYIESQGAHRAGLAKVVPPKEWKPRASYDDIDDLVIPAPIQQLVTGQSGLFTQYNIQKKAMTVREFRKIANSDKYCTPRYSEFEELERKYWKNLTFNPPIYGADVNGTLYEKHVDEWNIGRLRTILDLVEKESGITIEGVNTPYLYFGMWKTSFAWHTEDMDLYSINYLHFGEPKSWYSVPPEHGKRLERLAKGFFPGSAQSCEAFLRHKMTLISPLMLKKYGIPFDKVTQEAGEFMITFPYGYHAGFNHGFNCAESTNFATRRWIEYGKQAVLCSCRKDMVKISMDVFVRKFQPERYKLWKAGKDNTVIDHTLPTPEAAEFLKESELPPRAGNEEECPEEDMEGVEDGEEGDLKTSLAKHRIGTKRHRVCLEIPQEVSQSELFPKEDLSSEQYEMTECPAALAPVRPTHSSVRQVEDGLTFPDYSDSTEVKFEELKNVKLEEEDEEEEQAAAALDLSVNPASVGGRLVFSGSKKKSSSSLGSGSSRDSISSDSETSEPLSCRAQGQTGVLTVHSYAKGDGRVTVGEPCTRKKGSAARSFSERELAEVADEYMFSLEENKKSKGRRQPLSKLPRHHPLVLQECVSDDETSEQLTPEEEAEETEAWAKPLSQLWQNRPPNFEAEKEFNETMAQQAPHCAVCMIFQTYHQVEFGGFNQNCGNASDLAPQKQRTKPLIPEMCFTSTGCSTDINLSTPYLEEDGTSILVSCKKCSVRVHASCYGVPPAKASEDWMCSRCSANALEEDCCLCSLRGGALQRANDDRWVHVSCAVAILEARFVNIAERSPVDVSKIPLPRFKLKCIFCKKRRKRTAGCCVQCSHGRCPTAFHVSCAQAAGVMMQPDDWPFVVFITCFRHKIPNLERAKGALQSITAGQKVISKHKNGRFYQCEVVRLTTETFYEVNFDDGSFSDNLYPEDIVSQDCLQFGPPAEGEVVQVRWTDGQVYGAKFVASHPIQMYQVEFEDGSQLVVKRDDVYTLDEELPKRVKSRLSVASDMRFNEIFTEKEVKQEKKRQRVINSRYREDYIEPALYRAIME
A number is an active result; ! = not active in a repeat; [ ] = another dose, or the depositor's remark. Calls come from the whole dose curve; as a rule, active = well fitted curve in the direction sought with a large enough effect; inconclusive = small, poorly fitted or top-dose-only effect, or another doubt; inactive = no such curve, though single readings can be large; an effect the other way counts as inactive or inconclusive.

O=C1NC(=O)C2(Cc3ccccc3N3CCCC32)C(=O)N1Cc1ccccc1 (stereo not drawn) was read as HP1b binding inh inactive, G9a inh 35µM, BAZ2B inh inactive, Sfp inh 56µM and JMJD2A Tudor inh inactive.
For CNc1ccc2oc(C[C@@H]3OC4(CC[C@@H]3C)O[C@H](C(C)C(=O)c3ccc[nH]3)[C@H](C)C[C@H]4C)nc2c1C(=O)O (stereo partly drawn) the results were G9a inh 18µM and Sfp inh inactive.
`CC(CO)(CO)N=Cc1c(O)n(-c2cccc3ccccc23)c(=O)[nH]c1=O` gave HP1b binding inh inactive, G9a inh inactive, BAZ2B inh inactive, Sfp inh inactive and JMJD2A Tudor inh inactive.
`Cc1ccccc1OCCN=Cc1c(O)n(C)c(=O)n(C)c1=O` gave HP1b binding inh inactive, G9a inh inactive, BAZ2B inh inactive, Sfp inh inactive and JMJD2A Tudor inh inactive.
Screening CCOc1ccccc1N=Cc1c(O)n(C)c(=O)n(C)c1=O returned HP1b binding inh inactive, G9a inh 50.1µM, BAZ2B inh inactive, Sfp inh inactive and JMJD2A Tudor inh inactive.
COc1ccccc1N1CCN(Cc2ccccc2Cl)CC1 was read as HP1b binding inh inactive, G9a inh 14µM, BAZ2B inh 35µM, Sfp inh inactive and JMJD2A Tudor inh 3.2µM.
`CC(N)Cc1ccc(O)cc1` (stereo not drawn) gave G9a inh inactive[2.33 µM] and Sfp inh inactive.
Screening CNC(C(=O)c1ccccc1)C(OC)c1cccc([N+](=O)[O-])c1 (stereo not drawn) returned HP1b binding inh inactive, G9a inh 56µM, BAZ2B inh inactive, Sfp inh inactive and JMJD2A Tudor inh inactive.
For Cc1ccc(NC(=O)c2cc(-c3ccccc3)n(CCCN3CCOCC3)c2C)cc1 the results were HP1b binding inh inconclusive, G9a inh inconclusive, BAZ2B inh inconclusive, Sfp inh inactive and JMJD2A Tudor inh inactive.
Cc1ccc(-n2c(O)c(/C=N/NC(=O)c3ccncc3)c(=O)[nH]c2=O)cc1C was read as HP1b binding inh inactive, G9a inh inconclusive, BAZ2B inh 50µM, Sfp inh inactive and JMJD2A Tudor inh 56µM.
CNC(=O)Oc1ccc2c(c1)[C@]1(C)CCN(C)[C@@H]1N2C was read as HP1b binding inh inactive, G9a inh 45µM!, BAZ2B inh inactive, Sfp inh inactive and JMJD2A Tudor inh inactive.
`O=C1NC(=S)N(c2ccc(F)cc2)C(=O)/C1=C/c1ccccc1O` gave HP1b binding inh inactive, G9a inh inactive, BAZ2B inh inactive, Sfp inh inactive and JMJD2A Tudor inh inactive.
For O=C(N/N=C/c1c(O)n(CCc2ccc(F)cc2)c(=O)[nH]c1=O)c1ccncc1 the results were HP1b binding inh inactive, G9a inh inactive, BAZ2B inh 50µM, Sfp inh inactive and JMJD2A Tudor inh inconclusive.
For CNC(=O)[C@@H]1C[C@H]1[C@@H](NP(=O)(c1ccccc1)c1ccccc1)c1ccccc1 the results were Sfp inh inactive.
Screening C#Cc1cccc2c1c(C(=O)c1ccc(Cn3c(C)nc4cnccc43)c(F)c1)cn2C(=O)N(C)C returned Sfp inh inactive.
Screening C[C@@H]1CC([C@H](O)CC2CC(=O)NC(=O)C2)C(=O)[C@@H](C)C1 (stereo partly drawn) returned G9a inh inactive and Sfp inh inactive.
Screening C[C@@]12CC[C@H]3[C@@H](CC[C@@H]4C[C@H]5S[C@H]5C[C@]43C)[C@H]1CC[C@H]2O returned G9a inh inactive[21.5 µM] and Sfp inh inactive.
Screening NS(=O)(=O)c1cc(C(=O)OCC(=O)Nc2ccc3[nH]c(=O)[nH]c3c2)ccc1Cl returned HP1b binding inh inactive, G9a inh 1.4µM, BAZ2B inh inactive and JMJD2A Tudor inh inactive.
`CCCCCCCCCCCCCCCC[n+]1ccccc1` gave HP1b binding inh inactive, G9a inh inactive[2.33 µM], Sfp inh 50.1µM! and JMJD2A Tudor inh inactive.
For O=P(c1ccccc1)(c1ccccc1)N1CC2(CC2)CC(O)(c2ccccc2)C1 (stereo not drawn) the results were Sfp inh inactive.
For CC(=O)C1=NOC(CNc2ncc(C(F)(F)F)cc2Cl)C1 (stereo not drawn) the results were HP1b binding inh inactive, G9a inh inactive, BAZ2B inh inactive, Sfp inh inactive and JMJD2A Tudor inh inactive.
`CCn1c(O)c(/C=N/NC(=O)c2ccccc2)c(=O)[nH]c1=S` gave HP1b binding inh inactive, G9a inh inactive, BAZ2B inh 40µM, Sfp inh inactive and JMJD2A Tudor inh 56µM.
Screening Cc1ccc(-c2n[nH]c(=S)n2-c2ccccc2)cc1 returned HP1b binding inh inactive, G9a inh 1.3µM, BAZ2B inh inactive, Sfp inh 79µM and JMJD2A Tudor inh 20µM.
For CCCN(CCC)C1CCc2cccc(O)c2C1 (stereo not drawn) the results were HP1b binding inh inactive, G9a inh 23.8µM!, Sfp inh inconclusive and JMJD2A Tudor inh inactive.
`CCOc1ccc2nc(N=Nc3c(O)[nH]c(=O)[nH]c3=O)sc2c1` gave HP1b binding inh inactive, BAZ2B inh 45µM, Sfp inh inactive and JMJD2A Tudor inh inactive[11.4 µM].
Screening CCCN1CCO[C@@H]2c3cc(O)ccc3OC[C@@H]21 returned Sfp inh 56µM.
For COc1ccc(CCN2CCC(CNC(=O)c3cnn(-c4ccc(C)cc4)c3C3CCN(C(=O)OC(C)(C)C)CC3)CC2)cc1 the results were HP1b binding inh inactive, G9a inh inactive, BAZ2B inh inconclusive and JMJD2A Tudor inh inconclusive.
Screening Nc1c(C(=O)NCc2ccco2)c2nc3ccccc3nc2n1CCN1CCOCC1 returned HP1b binding inh inactive, G9a inh 50µM, BAZ2B inh inactive, Sfp inh inconclusive and JMJD2A Tudor inh inactive.
NCC(O)c1cccc(O)c1 (stereo not drawn) was read as G9a inh inactive[12.7 µM] and Sfp inh inactive.
Screening C=C1[C@@H](O)C2C=CC[C@H](C)C(=O)[C@@](C)(O)C=C[C@@H](OC(C)=O)[C@@]23C(=O)N[C@H](Cc2ccccc2)[C@@H]3[C@@H]1C (stereo partly drawn) returned Sfp inh inactive.
C[C@H](CCC(=O)O)[C@H]1CC[C@@H]2[C@H]3CC[C@H]4C[C@H](O)CC[C@]4(C)[C@@H]3CC[C@@]21C was read as G9a inh inactive and Sfp inh inactive.
Screening Cc1o[nH]c(=O)c1C[C@@H](N)C(=O)O returned HP1b binding inh inactive, Sfp inh 79.4µM! and JMJD2A Tudor inh inconclusive.
For Cc1ccc(-n2c(-c3nn(C)c(C)c3Cl)n[nH]c2=S)cc1 the results were HP1b binding inh inactive, G9a inh inconclusive, BAZ2B inh inactive, Sfp inh 56µM and JMJD2A Tudor inh inconclusive.
For Cc1ccc(N2C(=O)/C(=C/c3ccc(CN(CCC#N)S(C)(=O)=O)o3)C(=O)NC2=S)cc1 the results were HP1b binding inh 50µM, G9a inh 7.9µM, BAZ2B inh 50µM, Sfp inh 20µM and JMJD2A Tudor inh 18µM.

Compound activity: PubChem BioAssay, National Center for Advancing Translational Sciences (NCATS)
